According to the supplement of paper PMC8728848:
Shown is part of a subset that was picked to be rich in the strongest signals.

What was measured:
Test in all cases: glycan array binding signal (z-score within array); higher = stronger binding
Conditions in all cases: glycan notation: IUPAC condensed, linker removed
[1] = molecular target: Glc(a1-2)Glc(a1-2)Glc(a1-2)Glc(a1-2)Glc(a1-2)Glc(a1-2)Glc(a1-2)Glc(a1-2)Glc
Outline: (§1)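 Negative Z-scores can be read as non-binding. The Z-score is calculated within each array and then averaged across arrays of one protein sequence at different concentrations or buffers and across linkers. Arrays, 3228 in all, were curated from the Consortium for Functional Glycomics database and kept only where the protein sequence was available.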

[2] = molecular target: Glc(a1-3)Glc(a1-3)Glc(a1-3)Glc(a1-3)Glc(a1-3)Glc(a1-3)Glc(a1-3)Glc(a1-3)Glc(a1-3)Glc(a1-3)Glc(a1-3)Glc
Outline: as §1

[3] = molecular target: Glc(a1-4)Glc(a1-4)Glc(a1-4)Glc
Outline: as §1

[4] = molecular target: Glc(a1-4)Glc(a1-4)Glc(a1-4)Glc(a1-4)Glc(a1-4)Glc
Outline: as §1

[5] = molecular target: Glc(a1-4)Glc(a1-4)Glc(a1-4)Glc(a1-4)Glc(a1-4)Glc(a1-4)Glc(a1-4)Glc
Outline: as §1

[6] = molecular target: Glc(a1-4)Glc(a1-4)Glc(a1-4)Glc(a1-4)Glc(a1-4)Glc(a1-4)Glc(a1-4)Glc(a1-4)Glc(a1-4)Glc(a1-4)Glc(a1-4)Glc
Outline: as §1

[7] = molecular target: Glc(b1-3)Glc(b1-3)Glc(b1-3)Glc(b1-3)Glc(b1-3)Glc
Outline: as §1

[8] = molecular target: Glc(b1-3)Glc(b1-3)Glc(b1-3)Glc(b1-3)Glc(b1-3)Glc(b1-3)Glc(b1-3)Glc
Outline: as §1

Glc(b1-4)Glc(b1-4)Glc = molecular target: Glc(b1-4)Glc(b1-4)Glc
Outline: as §1

[9] = molecular target: Glc(b1-4)Glc(b1-4)Glc(b1-4)Glc(b1-4)Glc(b1-4)Glc(b1-4)Glc(b1-4)Glc(b1-4)Glc
Outline: as §1

[10] = molecular target: Glc(b1-6)Glc(b1-6)Glc(b1-6)Glc(b1-6)Glc(b1-6)Glc(b1-6)Glc(b1-6)Glc(b1-6)Glc(b1-6)Glc
Outline: as §1

Glc(a1-2)Glc = molecular target: Glc(a1-2)Glc
Outline: as §1

[11] = molecular target: Glc(a1-6)Glc(a1-6)Glc(a1-6)Glc(a1-6)Glc(a1-6)Glc
Outline: as §1

Glc(b1-2)Glc(b1-2)Glc = molecular target: Glc(b1-2)Glc(b1-2)Glc
Outline: as §1

[12] = molecular target: Glc(b1-2)Glc(b1-2)Glc(b1-2)Glc(b1-2)Glc(b1-2)Glc(b1-2)Glc(b1-2)Glc(b1-2)Glc
Outline: as §1

[13] = molecular target: Glc(b1-3)Glc(b1-3)Glc(b1-3)Glc(b1-3)Glc(b1-3)Glc(b1-3)[Glc(b1-6)]Glc(b1-3)Glc(b1-3)Glc
Outline: as §1

[14] = molecular target: Glc(b1-4)Glc(b1-4)Glc(b1-3)Glc(b1-4)Glc(b1-4)Glc(b1-3)Glc
Outline: as §1

Glc(b1-6)Glc(b1-6)Glc = molecular target: Glc(b1-6)Glc(b1-6)Glc
Outline: as §1

[15] = molecular target: Man(b1-4)Man(b1-4)Man(b1-4)Man(b1-4)Man
Outline: as §1

Glc(a1-4)Glc = molecular target: Glc(a1-4)Glc
Outline: as §1

Glc(a1-6)Glc = molecular target: Glc(a1-6)Glc
Outline: as §1

[16] = molecular target: Glc(b1-2)Glc(b1-2)Glc(b1-2)Glc(b1-2)Glc
Outline: as §1

[17] = molecular target: Glc(b1-3)Glc(b1-3)Glc(b1-3)Glc(b1-3)Glc
Outline: as §1

[18] = molecular target: Glc(b1-3)Glc(b1-3)Glc(b1-3)Glc(b1-3)Glc(b1-3)Glc(b1-3)Glc(b1-3)Glc(b1-3)Glc(b1-3)Glc(b1-3)Glc
Outline: as §1

[19] = molecular target: Glc(b1-3)Glc(b1-3)Glc(b1-3)Glc(b1-3)Glc(b1-3)Glc(b1-3)Glc(b1-3)Glc(b1-3)Glc(b1-3)Glc(b1-3)Glc(b1-3)Glc
Outline: as §1

[20] = molecular target: Glc(b1-3)Glc(b1-3)Glc(b1-3)Glc(b1-3)Glc(b1-3)Glc(b1-3)Glc(b1-3)Glc(b1-3)Glc(b1-3)Glc(b1-3)Glc(b1-3)Glc(b1-3)Glc
Outline: as §1

[21] = molecular target: Glc(b1-3)Glc(b1-3)Glc(b1-3)Glc(b1-3)Glc(b1-3)Glc(b1-3)Glc(b1-3)[Glc(b1-6)]Glc(b1-3)Glc
Outline: as §1

[22] = molecular target: Glc(b1-6)Glc(b1-6)Glc(b1-6)Glc(b1-6)Glc(b1-6)Glc(b1-6)Glc(b1-6)Glc
Outline: as §1

[23] = molecular target: Glc(b1-6)Glc(b1-6)Glc(b1-6)Glc(b1-6)Glc(b1-6)Glc(b1-6)Glc(b1-6)Glc(b1-6)Glc
Outline: as §1

[24] = molecular target: Man(b1-4)Man(b1-4)Man(b1-4)Man
Outline: as §1

B1: Pul13 (Thermotoga maritima), O33840 (protein)
chain: ETTIVVHYHRYDGKYDGWNLWIWPVEPVSQEGKAYQFTGEDDFGKVAVVKLPMDLTKVGIIVRLNEWQAKDVAKDRFIEIKDGKAEVWILQGVEEIFYEKP
glycan array binding signal (z-score) [1]: -0.351
glycan array binding signal (z-score) [2]: -0.3
glycan array binding signal (z-score) [3]: 2.43
glycan array binding signal (z-score) [4]: 3.61
glycan array binding signal (z-score) [5]: 4.12
glycan array binding signal (z-score) [6]: 3.44
glycan array binding signal (z-score) [7]: -0.351
glycan array binding signal (z-score) [8]: -0.351
glycan array binding signal (z-score) (Glc(b1-4)Glc(b1-4)Glc): -0.351
glycan array binding signal (z-score) [9]: -0.351
glycan array binding signal (z-score) [10]: -0.351

B2: Cel5A (Clostridium thermocellum), P16218 (protein)
chain: AVGEKMLDDFEGVLNWGSYSGEGAKVSTKIVSGKTGNGMEVSYTGTTDGYWGTVYSLPDGDWSKWLKISFDIKSVDGSANEIRFMIAEKSINGVGDGEHWVYSITPDSSWKTIEIPFSSFRRRLDYQPPGQDMSGTLDLDNIDSIHFMYANNKSGKFVVDNIKLIGATSDPTPSIKHGDLNFDNAVNSTDLLMLKRYILKSLELGTSEQEEKFKKAADLNRDNKVDSTDLTILKRYLLKAISEIPI
glycan array binding signal (z-score) (Glc(a1-2)Glc): -0.143
glycan array binding signal (z-score) [11]: -0.143
glycan array binding signal (z-score) (Glc(b1-2)Glc(b1-2)Glc): -0.143
glycan array binding signal (z-score) [12]: -0.143
glycan array binding signal (z-score) [13]: 0.047
glycan array binding signal (z-score) [14]: 4.62
glycan array binding signal (z-score) (Glc(b1-6)Glc(b1-6)Glc): -0.143
glycan array binding signal (z-score) [15]: 0.04

B3: Dectin-1 (Homo sapiens), Q9BXN2 (protein)
chain: TMAIWRSNSGSNTLENGYFLSRNKENHSQPTQSSLEDSVTPTKAVKTTGVLSSPCPPNWIIYEKSCYLFSMSLNSWDGSKRQCWQLGSNLLKIDSSNELGFIVKQVSSQPDNSFWIGLSRPQTEVPWLWEDGSTFSSNLFQIRTTATQENPSPNCVWIHVSVIYDQLCSVPSYSICEKKFSM
glycan array binding signal (z-score) (Glc(a1-4)Glc): -0.145
glycan array binding signal (z-score) (Glc(a1-6)Glc): -0.145
glycan array binding signal (z-score) [16]: -0.145
glycan array binding signal (z-score) [17]: -0.145
glycan array binding signal (z-score) [18]: 0.976
glycan array binding signal (z-score) [19]: 5
glycan array binding signal (z-score) [20]: 9.53
glycan array binding signal (z-score) [21]: -0.145
glycan array binding signal (z-score) [9]: -0.145
glycan array binding signal (z-score) [22]: -0.145
glycan array binding signal (z-score) [23]: -0.145
glycan array binding signal (z-score) [24]: -0.082
